Dicer processing = human Dicer pre-microRNA cleavage inhibition. Q9UPY3. cat-ELCCA pre-miR-21 Dicer processing, chemiluminescence; hits give high values. z-score at 25 µM. actives 6% (n = 47,000). AID 1347074; in the data active = z-score above about 3, passing the limit was not always enough;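 also: plate controls were vehicle for no effect and no enzyme for full effect; higher signal means more uncleaved substrate so more Dicer inhibition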
Target sequence (Q9UPY3 whole entry, looked up): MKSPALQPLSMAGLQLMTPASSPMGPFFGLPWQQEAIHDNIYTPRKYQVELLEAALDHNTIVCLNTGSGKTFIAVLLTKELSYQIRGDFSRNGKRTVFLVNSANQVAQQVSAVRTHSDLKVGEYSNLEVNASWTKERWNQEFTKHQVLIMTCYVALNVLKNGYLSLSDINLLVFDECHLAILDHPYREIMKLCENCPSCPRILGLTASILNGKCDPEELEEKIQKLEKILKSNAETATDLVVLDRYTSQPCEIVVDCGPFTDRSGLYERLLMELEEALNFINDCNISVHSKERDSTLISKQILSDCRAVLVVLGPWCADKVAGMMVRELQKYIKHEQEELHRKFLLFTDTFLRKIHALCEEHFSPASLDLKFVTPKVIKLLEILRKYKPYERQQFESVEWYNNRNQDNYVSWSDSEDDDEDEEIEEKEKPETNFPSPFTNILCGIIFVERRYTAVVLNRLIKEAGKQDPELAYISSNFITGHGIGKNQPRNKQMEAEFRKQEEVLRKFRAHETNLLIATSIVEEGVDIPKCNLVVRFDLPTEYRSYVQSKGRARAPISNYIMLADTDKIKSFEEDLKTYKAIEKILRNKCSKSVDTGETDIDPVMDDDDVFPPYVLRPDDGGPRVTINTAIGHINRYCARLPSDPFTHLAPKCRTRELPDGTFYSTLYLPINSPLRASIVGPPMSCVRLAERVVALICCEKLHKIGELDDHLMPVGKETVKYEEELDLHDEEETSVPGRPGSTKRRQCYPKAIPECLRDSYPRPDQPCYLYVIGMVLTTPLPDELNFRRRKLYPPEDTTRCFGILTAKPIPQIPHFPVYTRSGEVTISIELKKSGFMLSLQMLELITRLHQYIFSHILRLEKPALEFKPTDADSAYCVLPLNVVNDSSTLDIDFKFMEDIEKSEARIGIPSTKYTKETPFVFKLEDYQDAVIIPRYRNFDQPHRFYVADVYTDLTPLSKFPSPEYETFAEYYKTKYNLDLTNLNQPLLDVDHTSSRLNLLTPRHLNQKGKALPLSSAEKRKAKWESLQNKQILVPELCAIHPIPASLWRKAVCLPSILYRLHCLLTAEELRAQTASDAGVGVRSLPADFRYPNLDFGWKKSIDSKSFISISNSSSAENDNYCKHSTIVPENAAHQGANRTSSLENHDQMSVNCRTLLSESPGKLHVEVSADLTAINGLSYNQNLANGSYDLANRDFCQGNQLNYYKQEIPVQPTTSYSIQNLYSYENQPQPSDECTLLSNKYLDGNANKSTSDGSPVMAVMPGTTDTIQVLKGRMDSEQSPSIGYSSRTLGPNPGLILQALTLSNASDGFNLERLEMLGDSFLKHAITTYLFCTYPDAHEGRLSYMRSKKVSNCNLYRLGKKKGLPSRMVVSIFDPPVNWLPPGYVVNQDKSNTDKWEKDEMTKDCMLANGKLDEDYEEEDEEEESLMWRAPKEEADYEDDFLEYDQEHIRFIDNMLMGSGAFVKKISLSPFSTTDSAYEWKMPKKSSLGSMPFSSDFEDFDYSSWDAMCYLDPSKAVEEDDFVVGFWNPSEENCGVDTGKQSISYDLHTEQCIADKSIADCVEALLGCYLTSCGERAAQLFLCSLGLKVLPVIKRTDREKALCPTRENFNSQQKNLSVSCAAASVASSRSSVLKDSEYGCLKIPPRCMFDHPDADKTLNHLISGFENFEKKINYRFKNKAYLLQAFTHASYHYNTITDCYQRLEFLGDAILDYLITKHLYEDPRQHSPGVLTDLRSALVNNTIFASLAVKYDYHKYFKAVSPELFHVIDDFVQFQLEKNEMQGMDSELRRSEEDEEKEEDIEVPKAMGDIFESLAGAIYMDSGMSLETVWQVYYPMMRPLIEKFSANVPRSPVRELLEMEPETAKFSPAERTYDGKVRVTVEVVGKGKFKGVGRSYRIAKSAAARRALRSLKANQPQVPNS
The depositor's hits bear a star. The entries come from a sample that favours hits as a whole.

`O=c1c(Cc2ccc(Cl)cc2Cl)c(-c2ccccc2)sc2ccccc12` gave Dicer processing -2.3.
`COc1ccc(NC(=O)c2cc3n(n2)C(C(F)(F)F)CC(c2ccco2)N3)cc1OC` (stereo unspecified) gave Dicer processing -0.8.
For O=C1NN(c2ccccc2)C(=O)C2C3c4ccccc4C(c4ccccc43)C12 (stereo unspecified) the results were Dicer processing -4.3.
N#CC1(Nc2cccc(C(F)(F)F)c2)CCCCCC1 was read as Dicer processing -0.36.
`Cc1ccc(C(CC(=O)c2ccco2)SCCO)cc1` (stereo unspecified) gave Dicer processing -1.9.
COc1ccc(C2=NN(S(=O)(=O)c3ccccc3)C(c3ccc(OC)c(OC)c3)C2)cc1OC (stereo unspecified) was read as Dicer processing -2.2.
Oc1c(C(Nc2ccc(Cl)cc2)c2cccnc2)ccc2cccnc12 (stereo unspecified) was read as Dicer processing 15.
For Cc1c(NC(=O)O/N=C(/N)c2ccc(Cl)cc2Cl)sc2nc(-c3ccc(Cl)cc3)nn12 the results were Dicer processing -0.93.
`COc1ccc(C2=NN(S(C)(=O)=O)C(c3cn(-c4ccccc4)nc3-c3ccccc3)C2)cc1` (stereo unspecified) gave Dicer processing -0.79.
O=[N+]([O-])c1cc(C(F)(F)F)ccc1Sc1cccs1 was read as Dicer processing 0.16.
`Cc1cccc(NC(=S)N/N=C\c2cccc3ccccc23)c1C` gave Dicer processing -0.02.
CCC(Oc1ccccc1)C(=O)Nc1nc2c(s1)C(=O)CC(C)(C)C2 (stereo unspecified) was read as Dicer processing -1.8.
For C=CCN1C(=O)C(O)(CC(=O)c2ccc(CC)cc2)c2ccccc21 (stereo unspecified) the results were Dicer processing 3.2*.
Screening CSc1sc(C(=O)N/N=C/c2ccc(Cl)cc2)c2c1C1(CCC2)SCCS1 returned Dicer processing -0.17.
For COC(=O)c1sccc1Oc1ccc(C(F)(F)F)cc1NS(=O)(=O)c1cccc(Cl)c1C the results were Dicer processing 1.3.
CCOc1cc(C2c3c(oc4ccccc4c3=O)C(=O)N2c2ccccn2)ccc1O (stereo unspecified) was read as Dicer processing 2.7.
For CC1(C)CC(=O)C2=C(C1)NC1=C(C(=O)c3ccccc31)C2c1ccc([N+](=O)[O-])o1 (stereo unspecified) the results were Dicer processing 5.5*.
For COc1ccccc1-c1nc2c3c4c(sc3ncn2n1)C(C)(C)NC(C)(C)C4 the results were Dicer processing 0.7.
For CNC(=O)c1ccccc1Sc1cccc2ccccc12 the results were Dicer processing -0.4.
COc1ccccc1-c1nc(-c2ccc(Cl)cc2)no1 was read as Dicer processing 0.09.
`CCOC(=O)C1C2C=CC3(CN(C(C)c4ccccc4)C(=O)C13)O2` (stereo unspecified) gave Dicer processing 0.41.
`O=c1c(=O)n2c(nn1Cc1ccccc1Cl)sc1ccccc12` gave Dicer processing -1.3.
For O=c1c(-c2ccccc2)c(C(F)(F)F)oc2c(CN3CCCC3)c(O)ccc12 the results were Dicer processing -0.02.
Screening Cc1cc(=O)cc(C)n1NC(=O)c1cccnc1 returned Dicer processing 0.03.
Screening COC(=O)c1cn(CC(=O)N2CCOCC2)c2ccccc12 returned Dicer processing 6*.
`CCOc1cc(N2CCOCC2)c(OCC)cc1NS(=O)(=O)C(C)C` gave Dicer processing 1.4.
Screening CC1(C)CC(=O)C2=C(C1)NC1=C(C(=O)CC(C)(C)C1)C2c1ccccc1 returned Dicer processing -0.35.
Cc1onc(-c2ccccc2)c1C(=O)NC1CCSC1=O (stereo unspecified) was read as Dicer processing -0.7.
For Cc1nc(NC2=NCN(C(C)C)CN2)nc2ccccc12 the results were Dicer processing -0.06.
Screening CCN(CC)CCOc1c(Br)ccc2c1sc1nc3n(c(=O)c12)CCC3 returned Dicer processing 4.1*.
Screening CC(C)OC(=O)C1C(=O)CC(C)(O)C(C(=O)OC(C)C)C1c1ccc(C(C)C)cc1 (stereo unspecified) returned Dicer processing -0.26.
CCOC(=O)C(O)(c1ccc(N(C)C(=O)Nc2ccccc2)cc1)C(F)(F)F (stereo unspecified) was read as Dicer processing 0.79.
CCOC(=O)c1c(SC)nc2c(Cl)cccc2c1N(C)CCO was read as Dicer processing -5.7.
For CCn1c(SCC(=O)c2ccccc2)nc2sc3c(c2c1=O)CC(C)(C)OC3 the results were Dicer processing -0.17.
Nc1ccc2nc(-c3ccc(O)cc3)sc2c1 was read as Dicer processing 3.5*.
For O=c1[nH]nc(Sc2ncccc2C(F)(F)F)n1C1CCCCC1 the results were Dicer processing 0.42.
Cc1c(CC(=O)NNS(=O)(=O)c2ccccc2C(F)(F)F)sc2ccc(Cl)cc12 was read as Dicer processing 0.58.
For CCOc1ccc2c(c1)C(=O)c1cc(OCC)ccc1-2 the results were Dicer processing 6.4.
Screening CCOC(=O)c1cnc(O/N=C(\N)c2ccc(C(F)(F)F)cc2)nc1C(F)(F)F returned Dicer processing 0.82.
Cn1c2c(c3ccccc31)/C(=N/O)CCC2 was read as Dicer processing 3.9*.
For Cc1cccc(Nc2ccc(-n3ccnc3)nn2)c1 the results were Dicer processing -2.
`Cc1nn(C(=O)Nc2cccc(Cl)c2)c(C)c1Cc1csc2ccc(Cl)cc12` gave Dicer processing 0.71.
For O=C(Nc1ccc2c(c1)CS(=O)(=O)C2)c1cccs1 the results were Dicer processing 0.38.
CC(C(=O)O)c1cccc(Oc2ccccc2)c1 (stereo unspecified) was read as Dicer processing -0.07.
Screening CSc1nnc(-c2ccc(C(C)(C)C)cc2)o1 returned Dicer processing 1.5.
For O=C(c1cnn2c1NC(c1ccc(Br)cc1)CC2C(F)(F)F)N1CCCCC1 (stereo unspecified) the results were Dicer processing 3.3*.
For COc1ccc(C2Nc3cccc4cccc(c34)N2)cc1Br the results were Dicer processing 4.9*.
For Cc1ccc(S(=O)(=O)Nc2ccc3c(c2)Cc2cc(Br)ccc2-3)cc1 the results were Dicer processing 3.4*.
COc1ccccc1OCCSc1nc(C)cc(C)n1 was read as Dicer processing 1.3.
Screening CC(C)(C)c1ccc(C(=O)O/N=C(\Cn2nnc(N3CCCC3)n2)c2ccc(Cl)cc2)cc1 returned Dicer processing -0.08.
`O=C(Nc1ccccc1)c1sc2ccccc2c1Cl` gave Dicer processing -1.5.
COc1cc(C(=O)O)cc(Br)c1OC was read as Dicer processing 0.34.
`COc1cccc(OC)c1NC(=O)NC(=O)c1c(OC)c(Br)cc([N+](=O)[O-])c1OC` gave Dicer processing 8.8.
For COC(=O)CS(=O)(=O)c1ccc(C(F)(F)F)cn1 the results were Dicer processing 3.4*.
For COc1ccc(CNCc2cc(F)ccc2F)cc1OC the results were Dicer processing -3.6.
Screening COC(=O)c1sc2nc(-c3cccs3)cc(C(F)(F)F)c2c1N returned Dicer processing 1.8.
`Nc1nnc(SCC(=O)Nc2nc(-c3ccccc3)cs2)s1` gave Dicer processing 0.7.
